# From PMC7862700, “An all-to-all approach to the identification of sequence-specific readers for epigenetic DNA modifications on cytosine”
# Key:
# Test in all cases: DAPPL (digital affinity profiling via proximity ligation, sequencing); 10 mM Tris-HCl pH 7.5, 50 mM NaCl, 1 mM DTT, 4% glycerol, room temperature, 30 min; GST-TFs on glutathione beads, 16-mer random dsDNA library, 0.1% formaldehyde crosslink after washing; high values mean tight binding
# [1] = biological target: T1, FLI1 (Homo sapiens, UniProt Q01543 1-452); conditions: protein: recombinant; tags: N-terminal GST; dsDNA, one strand shown
# T1 sequence: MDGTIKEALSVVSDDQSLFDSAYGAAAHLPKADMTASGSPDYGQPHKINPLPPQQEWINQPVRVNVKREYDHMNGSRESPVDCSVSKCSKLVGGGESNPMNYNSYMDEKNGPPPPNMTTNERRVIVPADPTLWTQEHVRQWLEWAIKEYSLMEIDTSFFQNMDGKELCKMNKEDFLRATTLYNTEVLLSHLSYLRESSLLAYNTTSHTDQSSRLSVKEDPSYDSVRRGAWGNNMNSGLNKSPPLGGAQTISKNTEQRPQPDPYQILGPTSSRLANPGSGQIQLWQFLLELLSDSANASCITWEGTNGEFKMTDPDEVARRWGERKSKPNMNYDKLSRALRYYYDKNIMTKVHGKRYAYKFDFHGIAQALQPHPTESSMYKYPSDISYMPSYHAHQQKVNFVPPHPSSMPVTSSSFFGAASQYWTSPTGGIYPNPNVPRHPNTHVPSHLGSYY
# Method in brief: (§1)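 Human transcription factors fused to GST were expressed in yeast, captured on glutathione beads, given DNA barcodes and pooled with a GST-only negative control. Pools were incubated with 200 nmole of a 16-mer random double-stranded DNA library in Tris/NaCl/DTT/glycerol buffer at room temperature for 30 min. They were then washed, crosslinked with 0.1% formaldehyde, proximity-ligated (BsaI/T4 ligase, 1 h, 37 °C), PCR-amplified and sequenced on an Illumina NextSeq500. Binding signal is each 6-mer's read frequency for a factor divided by its frequency for the GST control.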
# [2] = biological target: T2, ELK1 (Homo sapiens, UniProt P19419 1-428); conditions: protein: recombinant; tags: N-terminal GST; dsDNA, one strand shown
# T2 sequence: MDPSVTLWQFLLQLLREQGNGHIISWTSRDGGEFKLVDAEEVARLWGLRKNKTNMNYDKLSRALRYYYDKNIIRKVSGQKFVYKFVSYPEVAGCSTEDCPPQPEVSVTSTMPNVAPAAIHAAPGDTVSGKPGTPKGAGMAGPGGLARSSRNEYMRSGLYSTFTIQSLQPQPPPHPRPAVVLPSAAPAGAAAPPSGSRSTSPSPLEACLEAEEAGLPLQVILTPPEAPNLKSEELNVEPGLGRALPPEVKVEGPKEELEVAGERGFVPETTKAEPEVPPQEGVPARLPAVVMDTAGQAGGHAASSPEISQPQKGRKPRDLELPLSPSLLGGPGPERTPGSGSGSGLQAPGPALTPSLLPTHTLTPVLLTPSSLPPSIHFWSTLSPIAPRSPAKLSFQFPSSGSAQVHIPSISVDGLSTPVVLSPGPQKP
# Method in brief: as §1
# [3] = biological target: T3, GABPA (Homo sapiens, UniProt Q06546 1-454); conditions: protein: recombinant; tags: N-terminal GST; dsDNA, one strand shown
# T3 sequence: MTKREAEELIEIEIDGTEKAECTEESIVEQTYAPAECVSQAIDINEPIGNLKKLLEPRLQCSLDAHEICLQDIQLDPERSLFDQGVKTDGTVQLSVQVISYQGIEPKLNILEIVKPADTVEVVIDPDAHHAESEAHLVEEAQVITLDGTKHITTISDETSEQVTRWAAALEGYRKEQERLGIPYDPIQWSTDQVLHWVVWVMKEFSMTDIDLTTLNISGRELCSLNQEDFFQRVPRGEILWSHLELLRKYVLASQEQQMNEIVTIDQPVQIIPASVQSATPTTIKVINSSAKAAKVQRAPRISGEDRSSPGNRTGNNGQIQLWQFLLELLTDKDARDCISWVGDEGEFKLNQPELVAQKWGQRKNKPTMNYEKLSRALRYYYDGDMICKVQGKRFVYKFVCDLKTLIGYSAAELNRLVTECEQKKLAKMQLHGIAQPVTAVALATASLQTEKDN
# Method in brief: as §1
# [4] = biological target: T4, ERG (Homo sapiens, UniProt P11308 1-479); conditions: protein: recombinant; tags: N-terminal GST; dsDNA, one strand shown
# T4 sequence: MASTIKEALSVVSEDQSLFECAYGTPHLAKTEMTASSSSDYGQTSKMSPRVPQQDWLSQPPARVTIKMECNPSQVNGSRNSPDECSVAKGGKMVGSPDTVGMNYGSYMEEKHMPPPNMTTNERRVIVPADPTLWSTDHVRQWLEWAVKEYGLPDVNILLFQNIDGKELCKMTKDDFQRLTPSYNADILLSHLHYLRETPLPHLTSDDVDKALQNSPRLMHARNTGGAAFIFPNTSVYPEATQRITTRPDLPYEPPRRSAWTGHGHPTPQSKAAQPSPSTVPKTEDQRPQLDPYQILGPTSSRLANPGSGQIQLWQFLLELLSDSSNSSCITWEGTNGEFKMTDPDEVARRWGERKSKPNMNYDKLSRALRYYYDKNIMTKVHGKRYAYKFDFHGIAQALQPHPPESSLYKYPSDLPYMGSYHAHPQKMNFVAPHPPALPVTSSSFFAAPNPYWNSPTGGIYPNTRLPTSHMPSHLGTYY
# Method in brief: as §1
# [5] = biological target: ELF1 (Homo sapiens, UniProt P32519 1-619); conditions: protein: recombinant; tags: N-terminal GST; dsDNA, one strand shown
# ELF1, sequence (P32519 whole entry): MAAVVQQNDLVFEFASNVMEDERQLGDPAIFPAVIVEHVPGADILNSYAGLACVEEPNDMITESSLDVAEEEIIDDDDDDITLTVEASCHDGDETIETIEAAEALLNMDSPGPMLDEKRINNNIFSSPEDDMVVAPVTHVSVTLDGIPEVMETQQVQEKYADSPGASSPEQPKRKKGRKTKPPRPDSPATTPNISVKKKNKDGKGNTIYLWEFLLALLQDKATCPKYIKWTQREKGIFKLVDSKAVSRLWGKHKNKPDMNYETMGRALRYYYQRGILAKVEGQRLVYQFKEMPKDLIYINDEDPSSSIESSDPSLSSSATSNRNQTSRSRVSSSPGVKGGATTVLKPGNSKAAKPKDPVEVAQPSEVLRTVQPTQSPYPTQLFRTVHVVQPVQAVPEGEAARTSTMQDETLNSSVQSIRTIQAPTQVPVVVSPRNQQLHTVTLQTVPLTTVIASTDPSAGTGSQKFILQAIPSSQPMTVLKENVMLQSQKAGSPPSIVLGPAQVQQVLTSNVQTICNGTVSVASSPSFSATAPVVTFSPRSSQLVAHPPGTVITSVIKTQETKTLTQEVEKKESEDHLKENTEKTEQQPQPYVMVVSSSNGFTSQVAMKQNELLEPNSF
# Method in brief: as §1
# [6] = biological target: T5, EHF (Homo sapiens, UniProt Q9NZC4 1-300); conditions: protein: recombinant; tags: N-terminal GST; dsDNA, one strand shown
# T5 sequence: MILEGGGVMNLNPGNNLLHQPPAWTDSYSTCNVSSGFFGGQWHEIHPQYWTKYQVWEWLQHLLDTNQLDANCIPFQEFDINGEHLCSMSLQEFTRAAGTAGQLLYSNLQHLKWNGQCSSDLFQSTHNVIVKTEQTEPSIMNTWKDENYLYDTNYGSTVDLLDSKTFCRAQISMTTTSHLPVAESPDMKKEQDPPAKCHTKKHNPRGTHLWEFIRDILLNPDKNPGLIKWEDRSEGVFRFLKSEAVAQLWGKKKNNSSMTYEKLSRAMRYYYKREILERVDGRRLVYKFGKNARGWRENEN
# Method in brief: as §1
# [7] = biological target: SPI1 (Homo sapiens, UniProt P17947 1-270); conditions: protein: recombinant; tags: N-terminal GST; dsDNA, one strand shown
# Method in brief: as §1
# [8] = biological target: SPIB (Homo sapiens, UniProt Q01892 1-262); conditions: protein: recombinant; tags: N-terminal GST; dsDNA, one strand shown
# SPIB, sequence (Q01892 whole entry): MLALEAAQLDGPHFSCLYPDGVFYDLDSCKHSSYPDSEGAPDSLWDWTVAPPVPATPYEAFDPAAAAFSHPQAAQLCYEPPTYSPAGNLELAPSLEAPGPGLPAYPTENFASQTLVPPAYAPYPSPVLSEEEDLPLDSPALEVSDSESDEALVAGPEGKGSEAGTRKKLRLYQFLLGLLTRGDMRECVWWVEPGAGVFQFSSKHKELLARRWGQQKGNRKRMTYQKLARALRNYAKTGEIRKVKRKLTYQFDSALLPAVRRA
# Method in brief: as §1
# [9] = biological target: T6, ELK3 (Homo sapiens, UniProt P41970 1-407); conditions: protein: recombinant; tags: N-terminal GST; dsDNA, one strand shown
# T6 sequence: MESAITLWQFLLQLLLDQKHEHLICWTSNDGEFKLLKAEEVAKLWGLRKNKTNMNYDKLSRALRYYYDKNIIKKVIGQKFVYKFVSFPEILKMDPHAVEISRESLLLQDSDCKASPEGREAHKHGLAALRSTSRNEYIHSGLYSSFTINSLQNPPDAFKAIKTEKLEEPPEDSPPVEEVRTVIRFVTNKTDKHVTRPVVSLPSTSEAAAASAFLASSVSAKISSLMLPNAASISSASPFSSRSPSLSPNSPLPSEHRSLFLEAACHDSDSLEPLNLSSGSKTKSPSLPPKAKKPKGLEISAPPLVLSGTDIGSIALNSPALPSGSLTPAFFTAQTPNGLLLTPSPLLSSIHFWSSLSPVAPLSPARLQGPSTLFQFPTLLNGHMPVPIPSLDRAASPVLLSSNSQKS
# Method in brief: as §1
# [10] = biological target: T7, FEV (Homo sapiens, UniProt Q99581 1-238); conditions: protein: recombinant; tags: N-terminal GST; dsDNA, one strand shown
# T7 sequence: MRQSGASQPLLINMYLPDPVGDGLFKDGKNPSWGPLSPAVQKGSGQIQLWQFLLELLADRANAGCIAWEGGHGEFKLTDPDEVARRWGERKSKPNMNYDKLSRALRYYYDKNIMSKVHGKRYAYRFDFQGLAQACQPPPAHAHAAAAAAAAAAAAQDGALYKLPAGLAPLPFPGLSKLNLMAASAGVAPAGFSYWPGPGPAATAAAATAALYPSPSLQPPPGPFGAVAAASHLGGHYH
# Method in brief: as §1
# [11] = biological target: ETV5 (Homo sapiens, UniProt P41161 1-510); conditions: protein: recombinant; tags: N-terminal GST; dsDNA, one strand shown
# ETV5, sequence (P41161 whole entry): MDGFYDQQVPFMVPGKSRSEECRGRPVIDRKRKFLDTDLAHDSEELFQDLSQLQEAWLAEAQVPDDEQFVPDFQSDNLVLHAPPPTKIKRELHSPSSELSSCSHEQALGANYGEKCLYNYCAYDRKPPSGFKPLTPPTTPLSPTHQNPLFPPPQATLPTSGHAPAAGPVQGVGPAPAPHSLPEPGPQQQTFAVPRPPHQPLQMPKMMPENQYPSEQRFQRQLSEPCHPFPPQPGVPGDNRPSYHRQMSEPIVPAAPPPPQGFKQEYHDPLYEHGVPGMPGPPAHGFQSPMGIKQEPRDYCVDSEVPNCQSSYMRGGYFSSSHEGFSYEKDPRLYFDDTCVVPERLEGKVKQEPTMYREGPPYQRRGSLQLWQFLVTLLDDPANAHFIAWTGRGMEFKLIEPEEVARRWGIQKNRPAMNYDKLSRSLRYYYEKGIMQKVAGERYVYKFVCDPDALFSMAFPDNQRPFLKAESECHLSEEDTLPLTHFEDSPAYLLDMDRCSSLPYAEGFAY
# Method in brief: as §1
# [12] = biological target: HSF1 (Homo sapiens, UniProt Q00613 1-529); conditions: protein: recombinant; tags: N-terminal GST; chain copies: 3; dsDNA, one strand shown
# HSF1, sequence (Q00613 whole entry): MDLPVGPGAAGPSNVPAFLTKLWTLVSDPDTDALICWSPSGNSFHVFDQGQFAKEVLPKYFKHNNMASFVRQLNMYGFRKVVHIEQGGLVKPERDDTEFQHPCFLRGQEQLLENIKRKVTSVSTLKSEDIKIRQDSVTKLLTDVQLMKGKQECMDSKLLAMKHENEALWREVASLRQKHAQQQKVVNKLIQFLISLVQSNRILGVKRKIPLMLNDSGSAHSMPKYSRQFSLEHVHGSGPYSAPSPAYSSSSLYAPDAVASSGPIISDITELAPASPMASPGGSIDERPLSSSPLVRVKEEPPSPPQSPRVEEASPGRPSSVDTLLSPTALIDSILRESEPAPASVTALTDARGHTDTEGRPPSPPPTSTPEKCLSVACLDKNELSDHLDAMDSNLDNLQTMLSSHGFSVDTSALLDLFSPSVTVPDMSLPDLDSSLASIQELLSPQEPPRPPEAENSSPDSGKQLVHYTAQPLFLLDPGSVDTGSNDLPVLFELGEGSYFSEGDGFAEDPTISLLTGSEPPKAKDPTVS
# Method in brief: as §1
# [13] = biological target: T8, SPIC (Homo sapiens, UniProt Q8N5J4 1-248); conditions: protein: recombinant; tags: N-terminal GST; dsDNA, one strand shown
# T8 sequence: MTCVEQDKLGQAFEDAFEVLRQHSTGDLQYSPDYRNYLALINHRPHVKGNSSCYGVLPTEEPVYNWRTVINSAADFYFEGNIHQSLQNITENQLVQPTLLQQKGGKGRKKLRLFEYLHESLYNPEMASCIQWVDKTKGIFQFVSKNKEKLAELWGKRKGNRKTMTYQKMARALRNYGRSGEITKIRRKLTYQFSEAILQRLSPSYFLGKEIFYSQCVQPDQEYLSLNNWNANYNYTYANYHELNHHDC
# Method in brief: as §1
# [14] = biological target: ELF4 (Homo sapiens, UniProt Q99607 1-663); conditions: protein: recombinant; tags: N-terminal GST; dsDNA, one strand shown
# ELF4, sequence (Q99607 whole entry): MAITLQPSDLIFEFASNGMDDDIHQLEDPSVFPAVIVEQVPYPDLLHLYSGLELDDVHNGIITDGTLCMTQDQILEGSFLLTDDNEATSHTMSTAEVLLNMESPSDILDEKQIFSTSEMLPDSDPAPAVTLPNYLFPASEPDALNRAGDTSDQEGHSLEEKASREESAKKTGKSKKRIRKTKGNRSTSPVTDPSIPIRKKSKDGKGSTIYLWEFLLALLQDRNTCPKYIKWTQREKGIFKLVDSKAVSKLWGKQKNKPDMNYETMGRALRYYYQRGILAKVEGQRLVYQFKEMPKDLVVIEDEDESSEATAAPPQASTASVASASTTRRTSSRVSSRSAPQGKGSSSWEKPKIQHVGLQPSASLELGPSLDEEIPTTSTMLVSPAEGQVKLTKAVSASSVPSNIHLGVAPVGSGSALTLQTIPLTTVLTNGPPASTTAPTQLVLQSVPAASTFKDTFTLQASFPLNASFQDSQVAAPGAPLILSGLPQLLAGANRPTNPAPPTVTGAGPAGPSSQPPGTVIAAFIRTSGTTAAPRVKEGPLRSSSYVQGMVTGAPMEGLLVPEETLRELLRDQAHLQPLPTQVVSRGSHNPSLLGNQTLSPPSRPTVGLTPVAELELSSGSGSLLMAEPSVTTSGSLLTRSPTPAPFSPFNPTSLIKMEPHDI
# Method in brief: as §1
# [15] = biological target: T9, ELK4 (Homo sapiens, UniProt P28324-2 1-405); conditions: protein: recombinant; tags: N-terminal GST; dsDNA, one strand shown
# T9 sequence: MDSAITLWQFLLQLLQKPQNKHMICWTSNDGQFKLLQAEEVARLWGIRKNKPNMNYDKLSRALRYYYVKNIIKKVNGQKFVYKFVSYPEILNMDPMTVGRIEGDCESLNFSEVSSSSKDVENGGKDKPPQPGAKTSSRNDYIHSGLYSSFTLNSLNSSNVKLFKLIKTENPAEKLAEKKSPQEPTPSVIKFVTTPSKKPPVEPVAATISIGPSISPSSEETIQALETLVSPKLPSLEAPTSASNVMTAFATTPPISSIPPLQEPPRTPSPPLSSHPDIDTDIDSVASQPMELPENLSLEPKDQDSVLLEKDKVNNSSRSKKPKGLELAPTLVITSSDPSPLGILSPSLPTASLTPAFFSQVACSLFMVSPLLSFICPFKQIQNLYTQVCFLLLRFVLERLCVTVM
# Method in brief: as §1
# [16] = biological target: T10, ETV2 (Homo sapiens, UniProt O00321 1-342); conditions: protein: recombinant; tags: N-terminal GST; dsDNA, one strand shown
# T10 sequence: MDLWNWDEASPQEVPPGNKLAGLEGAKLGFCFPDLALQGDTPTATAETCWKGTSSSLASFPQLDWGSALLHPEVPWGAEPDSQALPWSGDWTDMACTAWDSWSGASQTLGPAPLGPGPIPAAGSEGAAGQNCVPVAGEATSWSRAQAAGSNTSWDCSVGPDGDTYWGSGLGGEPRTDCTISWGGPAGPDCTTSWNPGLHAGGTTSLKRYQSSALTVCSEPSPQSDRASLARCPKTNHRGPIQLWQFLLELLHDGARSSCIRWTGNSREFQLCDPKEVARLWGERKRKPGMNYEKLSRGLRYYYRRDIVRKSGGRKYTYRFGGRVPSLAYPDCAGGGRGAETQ
# Method in brief: as §1
# [17] = biological target: T11, ELF3 (Homo sapiens, UniProt P78545 1-371); conditions: protein: recombinant; tags: N-terminal GST; dsDNA, one strand shown
# T11 sequence: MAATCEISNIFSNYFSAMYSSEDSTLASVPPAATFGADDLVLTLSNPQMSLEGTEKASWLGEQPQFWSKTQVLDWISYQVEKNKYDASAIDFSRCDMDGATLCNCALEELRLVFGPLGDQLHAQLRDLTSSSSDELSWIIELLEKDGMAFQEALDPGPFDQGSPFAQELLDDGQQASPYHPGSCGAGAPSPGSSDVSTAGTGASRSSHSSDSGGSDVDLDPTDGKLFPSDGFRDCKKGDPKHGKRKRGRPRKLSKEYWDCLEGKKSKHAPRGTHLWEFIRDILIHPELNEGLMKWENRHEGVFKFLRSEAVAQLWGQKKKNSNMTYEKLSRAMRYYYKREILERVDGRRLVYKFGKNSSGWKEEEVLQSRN
# Method in brief: as §1
# [18] = biological target: CRX (Homo sapiens, UniProt O43186 1-299); conditions: protein: recombinant; tags: N-terminal GST; dsDNA, one strand shown
# CRX, sequence (O43186 whole entry): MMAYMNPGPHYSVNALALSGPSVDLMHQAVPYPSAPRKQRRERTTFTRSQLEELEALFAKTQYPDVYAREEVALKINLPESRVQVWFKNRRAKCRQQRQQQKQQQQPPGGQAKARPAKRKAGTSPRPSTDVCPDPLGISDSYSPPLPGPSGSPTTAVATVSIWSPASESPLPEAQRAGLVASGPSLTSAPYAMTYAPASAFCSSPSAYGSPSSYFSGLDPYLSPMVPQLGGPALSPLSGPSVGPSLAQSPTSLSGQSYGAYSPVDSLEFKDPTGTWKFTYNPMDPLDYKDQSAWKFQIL
# Method in brief: as §1
# [19] = biological target: ETV1 (Homo sapiens, UniProt P50549 1-477); conditions: protein: recombinant; tags: N-terminal GST; dsDNA, one strand shown
# ETV1, sequence (P50549 whole entry): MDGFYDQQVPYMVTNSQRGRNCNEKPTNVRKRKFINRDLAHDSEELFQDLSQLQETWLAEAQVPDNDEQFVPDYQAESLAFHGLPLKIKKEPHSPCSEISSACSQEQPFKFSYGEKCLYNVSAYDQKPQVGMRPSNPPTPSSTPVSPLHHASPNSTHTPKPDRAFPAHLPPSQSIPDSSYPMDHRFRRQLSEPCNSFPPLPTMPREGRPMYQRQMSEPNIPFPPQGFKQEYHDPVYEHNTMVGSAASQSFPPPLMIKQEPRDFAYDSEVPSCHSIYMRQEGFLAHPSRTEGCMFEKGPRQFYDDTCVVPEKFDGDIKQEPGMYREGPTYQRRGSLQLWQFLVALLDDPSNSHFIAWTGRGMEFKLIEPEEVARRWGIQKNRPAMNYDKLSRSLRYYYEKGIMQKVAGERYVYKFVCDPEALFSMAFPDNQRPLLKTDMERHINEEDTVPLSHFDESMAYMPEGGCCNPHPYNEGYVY
# Method in brief: as §1
sequence,measurement,setting,value
CATATT,binding signal,[1],"1.22 fold enrichment (6-mer frequency, TF over GST control)"
same,binding signal,[2],"1.17 fold enrichment (6-mer frequency, TF over GST control)"
same,binding signal,[3],"1.27 fold enrichment (6-mer frequency, TF over GST control)"
same,binding signal,[4],"1.26 fold enrichment (6-mer frequency, TF over GST control)"
same,binding signal,[5],"1.24 fold enrichment (6-mer frequency, TF over GST control)"
same,binding signal,[6],"1.17 fold enrichment (6-mer frequency, TF over GST control)"
same,binding signal,[7],"1.27 fold enrichment (6-mer frequency, TF over GST control)"
same,binding signal,[8],"1.28 fold enrichment (6-mer frequency, TF over GST control)"
same,binding signal,[9],"1.17 fold enrichment (6-mer frequency, TF over GST control)"
same,binding signal,[10],"1.22 fold enrichment (6-mer frequency, TF over GST control)"
same,binding signal,[11],"1.26 fold enrichment (6-mer frequency, TF over GST control)"
same,binding signal,[12],"1.31 fold enrichment (6-mer frequency, TF over GST control)"
same,binding signal,[13],"1.12 fold enrichment (6-mer frequency, TF over GST control)"
same,binding signal,[14],"1.32 fold enrichment (6-mer frequency, TF over GST control)"
same,binding signal,[15],"1.29 fold enrichment (6-mer frequency, TF over GST control)"
same,binding signal,[16],"1.43 fold enrichment (6-mer frequency, TF over GST control)"
same,binding signal,[17],"1.35 fold enrichment (6-mer frequency, TF over GST control)"
same,binding signal,[18],"1.33 fold enrichment (6-mer frequency, TF over GST control)"
same,binding signal,[19],"1.25 fold enrichment (6-mer frequency, TF over GST control)"
